Common to all, as to assay: NCI-60 one-dose screen, 48 h (100 = growth as untreated, 0 = no growth, -100 = all killed)
Holding throughout (conditions): 10 µM unless noted

Test [1] relates to K-562 leukemia.
For test [2], the system named is MALME-3M melanoma.
Test [3] relates to MDA-MB-231 breast.
The test system of test [4] is RXF 393 renal.
The test system of test [5] is SF-268 CNS.
Test [6] concerns SF-295 CNS.
In test [7] the test system is SF-539 CNS.
The test system of test [8] is UACC-257 melanoma.
Test [9] has as its system M14 melanoma.
In test [10] the test system is HCT-15 colon.
Test [11] concerns HT29 colon.
The test system of test [12] is SNB-75 CNS.
The subject of test [13] is SNB-19 CNS.
Test [14] concerns U251 CNS.
The subject of test [15] is PC-3 prostate.
The test system of test [16] is SK-MEL-5 melanoma.
The test system of test [17] is UACC-62 melanoma.
Test [18] relates to LOX IMVI melanoma.
Test [19] deals with SK-MEL-28 melanoma.
Test [20] deals with SK-MEL-2 melanoma.

About 83,000 compounds went through this panel and 20% of them were active in at least one assay; those are over-represented in the sample as a whole.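 48-hour exposure, single concentration, 96-well plates; percent growth endpoint where 0 means no net growth. Active: below 10.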 A number with no mark means an inactive call. Calls of active or inactive are those of the source.

As to `CCOc1ccccc1C(=O)OCC(=O)Nc1cccc(S(=O)(=O)N(C)C)c1`, the growth in test [1] was 104%; in test [2], 81.5%; in test [3], 110%; in [4], 64.6%; in test [5] it was 122%; in test [6] it was 160%. Moreover, the growth was 100% in test [7]; 93.6% in [8]; 107% in test [9]; 123% in [10]; 98.6% in test [11]; 82.7% in [12]. The growth in test [13] was 83.5%; in [14] it was 105%; in test [15], 107%; in test [16], 97.4%; in [17], 94.5%; in [18] it was 101%. For the same compound, the growth in test [19] is 104%; in test [20], 94.2%.
As for `O=NC1CC=CCC1c1ccccc1` (stereo unspecified), the growth in [1] was 105%; in [2], 114%; in test [3], 101%; in test [4], 116%; in [5] it was 104%; in test [6] it was 122%. Further, the growth in [7] is 98.5%; in test [8] it was 105%; in [9], 105%; in [10] it was 104%; in [11] it was 100%; in [12], 93.5%. Moreover, the growth in test [13] was 109%; in test [14], 105%; in [15] it was 94%; in test [16], 108%; in test [17], 100%; in [19] it was 114%. Moreover, the growth in test [20] is 108%.
For `O=[N+]([O-])c1ccc(Oc2cccc(C(F)(F)F)c2)c([N+](=O)[O-])c1`, the growth in test [1] was 11.2%; in [2] it was 52.3%; in test [3] it was 19.7%; in [4] it was 53.6%; in [5] it was 32.2%; in test [6] it was 108%. The growth was 36.9% in [7]; 53.7% in test [8]; 9.6% (active) in test [9]; 19% in test [10]; -4.93% (active) in [11]; 92.2% in [12]. The growth in test [13] is 74.5%; in [14] it was 18.3%; in test [15] it was 88.9%; in test [17], 34.1%; in test [18], 8.07% (active); in test [19] it was 104%. Moreover, the growth in test [20] was 11.7%.
Consider `S=C(Nc1ccc(C2=NCCN2)cc1)Nc1ccc(C2=NCCN2)cc1`, for which the growth in test [1] was 91.4%; in test [2] it was 111%; in test [3], 113%; in test [4], 101%; in test [5], 120%; in test [6] it was 96.7%. Moreover, the growth in [7] is 93.4%; in test [8], 93.8%; in [9], 94.5%; in [10], 101%; in [11], 101%; in test [12], 110%. Besides, the growth in [13] was 105%; in test [14], 97.9%; in test [15] it was 100%; in [16] it was 96.6%; in test [17] it was 107%; in test [18] it was 96.7%. The growth in [19] is 110%; in test [20], 111%.
With `O=C(CSc1nc2c(n1Nc1ccccc1)-c1ccccc1SC2)Nc1nc(-c2ccc(Cl)cc2)cs1`, the growth in [1] was 78%; in [2], 64.2%; in test [3], 75.1%; in test [4], 98.8%; in test [5], 47.2%; in test [6] it was 45.3%. Further, the growth was 70.2% in test [7]; 89.5% in test [8]; 59.9% in test [9]; 77.4% in test [10]; 68.4% in test [11]; 44.8% in test [12]. The growth was 80.5% in test [13]; 34.4% in [14]; 72.2% in test [15]; 88.1% in test [16]; 83.3% in test [17]; 30.4% in test [18]. Besides, the growth in test [19] is 72%; in test [20], 111%.
Consider `Cn1c(N)c(N=O)c(=O)[nH]c1=O`, for which the growth in test [1] was 93.3%; in test [2], 104%; in test [3] it was 112%; in [4], 114%; in test [5], 110%; in [6], 114%. The growth is 105% in test [7]; 107% in [8]; 97.9% in test [9]; 112% in test [10]; 98.8% in test [11]; 97% in test [12]. Besides, the growth in test [13] is 105%; in test [14] it was 95.9%; in test [15] it was 98.7%; in [16], 102%; in test [17] it was 103%; in test [18], 102%. The growth in [19] is 108%; in test [20], 97.8%.
With `O=C(NN(C(=O)c1ccccc1)c1cccs1)c1ccccc1`, the growth in test [1] was 109%; in [2], 97.3%; in test [3], 93.4%; in test [4], 115%; in test [5] it was 112%; in test [6] it was 116%. Besides, the growth in [7] is 110%; in test [8], 139%; in [9] it was 101%; in [10], 101%; in [11], 98.5%; in test [12] it was 90.7%. For the same compound, the growth is 100% in [13]; 111% in [14]; 83.4% in [15]; 101% in test [16]; 88.1% in [17]; 93.7% in test [18]. The results for the growth in test [19] and in test [20] were 115% and 107%, respectively.
For `NC(=O)NN=C(C1CC1)C1CC1`, the growth is 94.8% in [1]; 143% in test [2]; 118% in test [3]; 138% in test [4]; 102% in test [5]; 106% in test [6]. For the same compound, the growth in [7] was 90.2%; in test [8], 101%; in [9], 106%; in [10], 98%; in test [11] it was 103%; in [12] it was 92.6%. Moreover, the growth was 106% in test [13]; 98.4% in test [14]; 112% in test [15]; 111% in test [16]; 110% in test [17]; 95.9% in test [18]. Besides, the growth is 116% in [19] and 110% in [20].
With `O=C1NC(=O)/C(=C\c2ccccc2)C2=C1CCCC2`, the growth in test [1] is -37.8% (active); in test [2], 50.6%; in test [3], 92.1%; in [4] it was 13.3%; in test [5], 39.4%; in test [6] it was 88.2%. The growth in [7] was 27.4%; in [8] it was -64.6% (active); in test [9] it was 36.4%; in test [10], 20.9%; in test [11], 104%; in test [12], 102%. In addition, the growth in [13] was 88%; in test [14], 2.63% (active); in test [15], 20.3%; in test [16], -78.7% (active); in test [17] it was 30%; in [18], -58.4% (active). Moreover, the growth in test [19] is 36.3%; in test [20], -74.2% (active).
For `CCOC(=O)C(C(C)=O)c1nc2sc3cc(Cl)ccc3n2c(=N)c1C#N` (stereo unspecified), the growth in test [1] was 87.4%; in [2] it was 52.5%; in test [3] it was 62.4%; in [4], 50.8%; in [5] it was 64.6%; in [6], 74.7%. Moreover, the growth in [7] is 99.9%; in test [8], 72.6%; in [9], 77.8%; in [10], 122%; in [11], 52.8%; in test [12], 34.5%. For the same compound, the growth in test [13] was 89.6%; in [14], 86.2%; in test [15] it was 72.5%; in test [16], 73.9%; in test [17], 67.8%; in test [18] it was 97.2%. The values for the growth in test [19] and in test [20] were 69.8% and 74.1%, respectively.
In the case of `O=C(/C=C/c1cc2ccccc2[nH]c1=O)c1ccc(O)cc1`, the growth in test [1] is 5.94% (active); in test [2], 83.7%; in test [3], 59.5%; in test [4], 0.37% (active); in test [5] it was 20.4%; in test [6], 54%. For the same compound, the growth in test [7] was 23.3%; in [8], 92.6%; in test [9], 76%; in [10], 35.2%; in [11], 55.5%; in test [12], 40.3%. The growth in test [13] is 57.4%; in test [14] it was 21.9%; in [15], 10.5%; in [16], 96.1%; in test [17] it was 83.8%; in [18], 26.8%. Further, the growth in [19] is 99.9%; in test [20] it was 83.7%.
For `COc1ccc(OC)c(/C=C/c2nc(=S)n(-c3ccc(Cl)cc3)[nH]2)c1`, the growth in [1] was 22.4%; in [2], 29.8%; in [3] it was 87.2%; in test [4], 51.9%; in test [5], 73.7%; in test [6] it was 31.2%. The growth in [7] was 39.5%; in test [8] it was 77.6%; in test [9] it was 31%; in [10], 41.2%; in test [11], 65.4%; in test [12], 42.5%. Besides, the growth was 51.2% in test [13]; 53.3% in [14]; 58.6% in test [15]; 32.5% in [16]; 42.8% in test [17]; 72.7% in [19]. In [20], the growth is 71.2%.
`O=C(COC(=O)[C@H](C[Se][Se]C[C@H](NC(=O)c1ccc(Br)cc1F)C(=O)OCC(=O)c1ccc(F)cc1)NC(=O)c1ccc(Br)cc1F)c1ccc(F)cc1`: the growth in test [1] is -1.8% (active); in test [2], -64.4% (active); in test [3], -82.2% (active); in test [4], -99.3% (active); in [5], -74.1% (active); in test [6], -65.8% (active). Further, the growth in [7] was -98.5% (active); in test [8], -50.2% (active); in test [9], -64.6% (active); in test [10] it was -42.6% (active); in [11], 3.66% (active); in test [12], -100% (active). Further, the growth in [13] was -86.3% (active); in test [14] it was -100% (active); in test [15], -51.6% (active); in test [16] it was -18.8% (active); in [17], -4.12% (active); in [18], -83% (active). Besides, the growth in test [19] was -90.6% (active); in [20] it was -58.9% (active).
`Fc1ccc([C@@H]2CCNC[C@H]2COc2ccc3c(c2)OCO3)cc1`: the growth in [1] was 51.7%; in [2] it was 78.4%; in [3] it was 11.5%; in test [4], 71.7%; in [5] it was 92.3%; in test [6], 74.2%. In addition, the growth in [7] is 89.5%; in test [8], 76.8%; in test [9], 49.7%; in [10], 85.8%; in test [11], 14.9%; in test [12], 57.6%. The growth is 80.2% in [13]; 70.3% in test [14]; 53.6% in test [15]; 57.5% in [17]; 42.9% in test [18]; 94.4% in test [19]. Moreover, in [20], the growth is 83.8%.
In the case of `Nc1ccccc1-c1ccc([N+](=O)[O-])cc1`, the growth in [1] was 15.5%; in [2], 111%; in test [3], 67%; in [4] it was 111%; in test [5] it was 49.4%; in test [6], 44.2%. The growth in [7] was 52.8%; in test [8], 78.9%; in test [9], 44.7%; in test [10], 47.8%; in [11] it was 78.1%; in test [12] it was 71.9%. The growth is 67.3% in test [13]; 67.4% in test [14]; 38.9% in [15]; 34.8% in test [16]; 24.9% in test [17]; 54.7% in test [18]. The growth in test [19] is 88.4%; in test [20] it was 24.3%.

Source of the values: PubChem BioAssay (NCI).
